Results on 108 compounds are retold here after ChEMBL document CHEMBL4513216, “Probing the Open Global Health Chemical Diversity Library for Multistage-Active Starting Points for Next-Generation Antimalarials” (ACS Infect Dis, 2020).

The campaign covered roughly 68,000 compounds. About 2,700 (4%) showed an effect of 50% or more. Shown is part of a subset that was picked to be rich in strong results.

For the experiment, the system named is Plasmodium berghei. Put plainly: Screen against P. berghei liver stage (PbLuc), transformed with Luciferase, at 2uM. The note with it: tested at 2 uM. It counts as functional, HepG2.
With `Cc1nc(C2(O)CCCNCC2)sc1CCOc1ccc(Cl)cc1` (stereo not drawn), the INHIBITION is 25.23%. Next, `COc1cc(N2CCC(c3nccn3Cc3cccnc3)CC2)ncn1`: 5.82%; `Cc1csc(CN(C)C(=O)Nc2cc(F)cc(N3CCCC3)c2)n1`: 0.12%; `COc1cccc(Cn2cc(C3=CCN(CC(=O)N(C)C)CC3)cn2)c1`: 57.41%.

Turning to `O=C1C[C@H]2[C@@H](CCN2C(=O)Cc2cccs2)N1Cc1cccnc1`, the INHIBITION is recorded as 55.7%. Next, `CO[C@@H]1CCN(S(=O)(=O)c2cn(C)cn2)[C@H]1Cc1ccccc1`: 4.38%; `CC(C)NC(=O)N1CCCCC1c1nnc2n1CCNC2` (stereo not drawn): -15.93%; `Cc1occc1C(=O)N1CCC2(CCC(C(=O)NCC3CC3)O2)CC1` (stereo not drawn): 51.19%. The value for `Cn1[nH]c(C2CCC2)c(-c2ccc3c(c2)OCO3)c1=N` was 14.06%; that for `C[S+]([O-])c1nncn1CC(=O)c1ccc(Br)cc1` (stereo not drawn) was -59.71%.

For `CS(=O)(=O)N1CCN(C(=O)c2cncs2)CC(C(N)=O)C1` (stereo not drawn), the INHIBITION is given as -33.32%. `CC(C)=CCN1CC2(CCN(Cc3ncc[nH]3)CC2)CC1=O`: the INHIBITION is 20.34%. On to `COc1ccc(C(=O)CCc2nc(C3CC3)no2)cc1`, for which the INHIBITION is given as 9.43%. As to `CSC1(CNc2ccc(Br)cn2)CCOCC1`, the INHIBITION is recorded as 30.06%.

`CN1CCN(C(=O)CCc2cc(Br)cs2)CC1`: the INHIBITION is on record as 72.05%. The value for `Cc1ccc(-c2noc(C3CCN3C(=O)c3cc[nH]n3)n2)s1` (stereo not drawn) was -24.35%. The value for `CN(C(=O)Nc1nncs1)C1CCN(c2ccccc2Cl)C1=O` (stereo not drawn) was 2.06%; that for `Cc1cccc(C)c1OCC(=O)N1CCOCC1c1ncon1` (stereo not drawn) was 29.54%; that for `Cc1ccc(C(=O)NCCCN(C)S(C)(=O)=O)cc1-n1cccc1` was -5.68%. The value for `O=C(NC1CCCC1)c1nc(COc2ccc3c(c2)OCO3)no1` was -11.86%; that for `CNC(=O)[C@@H](c1ccccc1OC)N1CCC[C@H]1C(=O)NC(C)(C)C` was -1.63%; that for `CC(C)(C)n1ncc2c1NC(=O)CC2c1ccc(C#N)cc1` (stereo not drawn) was 7.42%.

For the compound `Cc1ccc(Cl)cc1NC(=O)C1CSc2ncc(C)c(=O)n2C1` (stereo not drawn), the INHIBITION stood at 61.06%. As for `Cn1cnc2c1CCN(Cc1ccc(C(=O)N3CCCC3)cc1)C2`, the INHIBITION is recorded as 51.21%. With `CC(=O)Nc1cccc(OCCNC(=O)N(C)Cc2ccncc2)c1`, the INHIBITION was -44.49%. `Cc1cc(CN(C)C2CCCN(Cc3noc(C4CC4)n3)C2)no1` (stereo not drawn): the INHIBITION worked out at 28.65%.

In the case of `Cn1c2ccccc2c2ncn(CCCN3CCOCC3)c(=O)c21`, the INHIBITION was 23.65%. Next, `Cc1cc(C)n(CC2CCCN2C(=O)c2cccc3c2OCO3)n1` (stereo not drawn): -72.55%; `CN1CCC(c2nc3ccc(-c4ccccc4)cn3n2)CC1`: 54.56%. As for `CNc1cc(C)nc(C2COCCN2Cc2csc(C)n2)n1` (stereo not drawn), the INHIBITION was determined as 52.03%. The value for `COc1cccc(CC(=O)N2CCc3ncnc(NC(C)C)c3CC2)c1` was 2.71%. The value for `Cc1csc(C2CCCN(C(=O)c3c[nH]c(C)n3)C2)n1` (stereo not drawn) was -92.68%. Next, `NC(=O)C(CNC(=O)Cc1ccc(F)cc1)Cc1ccc(F)cc1` (stereo not drawn): -39.58%. In the case of `Cc1nc(NCC23CCCN2CCC3)cc(C2CCCNC2)n1` (stereo not drawn), the INHIBITION is 35.46%. Next, `CO[C@H]1CCN(C(=O)c2ccsc2)[C@@H]2CN(CC3CC3)C[C@H]12`: -1.45%. The value for `O=c1[nH]c(-c2ccccc2F)nc2c1CCNC2` was 1.4%; that for `O=C(Cc1ccccc1)N1CCOC(c2nc(-c3ncccn3)no2)C1` (stereo not drawn) was 0.18%; that for `CCCn1nc2c(cc1=O)CN(CC1CCCCO1)CC2` (stereo not drawn) was 28.72%. The value for `CC(NC(=O)c1cc(-c2cccc(Cl)c2)no1)C(=O)N1CCCC1` (stereo not drawn) was 24.29%. Regarding `Cc1ccccc1[C@@H]1CN(C(=O)c2ccc3[nH]nnc3c2)C[C@H]1C(=O)O`, the INHIBITION is -45.64%. Turning to `O=C1CC(c2ccc(C(=O)O)cc2)c2ncn(-c3cccc(Cl)c3)c2N1` (stereo not drawn), the INHIBITION was 53.61%. The value for `CC(NC(=O)N(C)Cc1cnn(C)c1)c1nncn1C` (stereo not drawn) was 18.63%; that for `COc1ccc(CNCc2ccnc(N3CCCCC3)c2)cc1OC` was 30.91%; that for `OC1(CN2CCc3nnc(Cc4cccnc4)n3CC2)CCCNC1` (stereo not drawn) was 34.71%. The value for `COc1ccccc1C1=NOC(CC2(C(=O)O)CCOCC2)C1` (stereo not drawn) was 8.89%.

Turning to `OCc1ccc(CNc2ccccc2CN2CCC(O)CC2)o1`, the INHIBITION was found to be 5.02%.

`c1cncc(-c2noc(CN3CCCC(Cn4cncn4)C3)n2)c1` (stereo not drawn): the INHIBITION is recorded as -9.22%. On to `CCCn1cc(C(=O)NC(C)c2c(C)nn(CC)c2C)c(C)n1` (stereo not drawn), for which the INHIBITION is 51.19%. Next, `COCC(=O)N1C[C@H]2CNC[C@@]2(C(=O)NCc2cc(C)n[nH]2)C1`: 40.51%; `COc1ccc2cc(CN(C)CCN3CCCCC3=O)c(=O)[nH]c2c1`: 38.12%; `CN(C)C[C@@H]1CN(C(=O)c2cc(F)ccc2F)C[C@@H]1CO`: -0.3%. The value for `O=S(=O)(N1CCN(CC2CC2)CC1)N1CCCC1c1ccco1` (stereo not drawn) was -20.95%. In the case of `Cc1nc(C2CCCN(C(=O)c3cccc4c3OCO4)C2)no1` (stereo not drawn), the INHIBITION is reported as 27.31%. Next, `CCc1cc(=O)n(CC(=O)N2CCCC2)c(-c2ccc(F)cc2)n1`: 22.13%; `O=C(NC1CC1)[C@H]1CC[C@@H]2[C@@H](CCN2c2ncc(F)cn2)O1`: 1.07%; `Fc1cccc(F)c1Cn1c(C2CCNCC2)cc2cccnc21`: 13.17%. For `c1cc(CN2CCC3(CCOCC3COCC3CC3)CC2)co1` (stereo not drawn), the INHIBITION was determined as 39.18%. Next, `c1ccc(CN2CCOCC3(CCN(C4CCOCC4)C3)C2)cc1` (stereo not drawn): -28.17%; `O=C(Nc1c(N2CCCC2)cccc1N1CCCC1)c1cnsn1`: 52.38%; `Cc1cccc(OCCNC(=O)C(C)S(=O)(=O)c2ccccn2)c1` (stereo not drawn): -27.59%. Next, `Cc1cc(CC(C)NC(=O)Cc2cc(F)ccc2C)[nH]n1` (stereo not drawn): 27.47%; `CCc1cc(NC(=O)C2CCCN(C(=O)NCC(C)C)C2)[nH]n1` (stereo not drawn): 6.62%; `Cc1ncsc1CCN(C)Cc1ccc(CO)o1`: 36.28%. The value for `CCN1C[C@@H]2CN(S(=O)(=O)c3cccs3)C[C@@H]2C1=O` was 62.25%; that for `CCOc1ccccc1Nc1nc2c(C)nn(C)c2c(=O)n1C` was -51.9%; that for `COc1ccc(C(=O)N(Cc2cnn(C)c2)C(C)C)cc1Br` was 9.36%. Consider `Cc1nc(C)n(CC2CCCN(Cc3cccc(F)c3F)C2)n1` (stereo not drawn), for which the INHIBITION was 2.18%.

As for `COc1cc(N2CCC3(CCCN3Cc3cnn(C)c3)CC2)ncn1`, the INHIBITION worked out at 30.09%. Take `O=C(NCc1cc[nH]n1)NC1CCCN(c2ncccn2)C1` (stereo not drawn): the INHIBITION was 12.8%. Next, `CCN1N=C(C(=O)N2CCCC(c3noc(C)n3)C2)CCC1=O` (stereo not drawn): 10.23%. The value for `Cn1cc(CN2C[C@H]3CCC[C@@]3(COc3ccccn3)C2)cn1` was 4.38%. The value for `COc1c(C(=O)N2CCOC(c3cccs3)C2)c(C)nn1C` (stereo not drawn) was -11.34%; that for `CCOCc1cncc2c1CCN(S(=O)(=O)c1cccc(C)c1)C2` was 9.36%; that for `CCn1cc(CNCC(c2ccc(C)s2)N2CCOCC2)cn1` (stereo not drawn) was 8.33%.

In the case of `CSCC(CCO)NC(=O)c1cccc(C)c1Cl` (stereo not drawn), the INHIBITION is on record as -5.44%. The value for `COc1ccc2c(C)c(C(=O)N3CCC(NC(C)=O)C3)oc2c1` (stereo not drawn) was -41.96%. Next, `Nc1cc(O)nc(CCNC(=O)CC[C@@H]2CCCN3CCCC[C@H]23)n1`: 26.81%; `Cn1c(C2CC2)nc2c1CCN(CCOc1ccccc1C#N)C2`: -16.16%.

On to `NC1CCCCN(Cc2ccccc2CS(=O)(=O)c2ccccc2)C1` (stereo not drawn), for which the INHIBITION is on record as 21.97%. Next, `CCCNC(=O)C1CCN(CC2(O)CCC(C)CC2)CC1` (stereo not drawn): 50.03%; `O[C@@H]1C[C@@H](c2nc(-c3cccnc3)no2)N(C2CCOCC2)C1`: -14.24%; `CCc1c(C)nc2cc(C3CCN(Cc4cccc(F)c4)C3)nn2c1O` (stereo not drawn): 65.74%. The value for `c1cnc(N2CC3(CCN(C4CCOCC4)CC3)c3ccccc32)nc1` was -23.45%; that for `COc1ccccc1CN1C[C@@H]2COC[C@]2(COCc2ccncc2)C1` was 38.11%. The value for `O=C(Nc1cn[nH]c1)N1CCN(CCSc2ccccc2)CC1` was -11.24%. With `Cc1ccc(C(=O)NCCC2CCN(C)CC2)cc1N(C)S(C)(=O)=O`, the INHIBITION was 36.05%. For `COc1cccc(-c2n[nH]cc2C(=O)NC(C)c2n[nH]c(C)n2)c1` (stereo not drawn), the INHIBITION stood at 64.2%. The value for `CSCCCNc1ncnc2cccc(F)c12` was 28.79%. Turning to `c1coc(-c2nc3c(c(N4CCCN5CCC[C@H]5C4)n2)CCNCC3)c1`, the INHIBITION was determined as -53.14%. The value for `N#CCCNC(=O)CSc1cc(F)ccc1F` was 51.83%; that for `Cc1nn(C)c(Cl)c1C1CCCN1CC(=O)NCc1ccco1` (stereo not drawn) was 33.61%. The value for `Cc1ccc(CN2CCc3ncnc(-c4ccc(F)cc4)c3CC2)o1` was -23.71%. The value for `Cc1nc(C)n(CC2CCCN2Cc2cn3c(C)cccc3n2)n1` (stereo not drawn) was -17.11%.

Regarding `Oc1cc(-c2cccs2)nc(C2CCCN(CC3=CCCOC3)C2)n1` (stereo not drawn), the INHIBITION is reported as 51.88%. Next, `CCOCC1CN(Cc2cnn(C)c2)Cc2ncn(C)c21` (stereo not drawn): -20.41%. The value for `FC(F)(F)c1ccnc(N2CCCC(N3CCOCC3)C2)c1` (stereo not drawn) was 60.13%.

`Cc1ccc(C)c2c1NC(=O)C2CC(=O)O` (stereo not drawn): the INHIBITION amounted to 42.8%. The value for `Cc1ccc(C(=O)NC2CCCCNC2=O)c(=O)[nH]1` (stereo not drawn) was -4.09%; that for `COCCN1CCC2(CC1)CC(c1cccnc1)C(=O)N2C` (stereo not drawn) was 11.98%. Next, `CC(=O)NCCNC(=O)c1nc(C2CC2)n(-c2ccccc2Cl)n1`: -1.79%. Turning to `CN1CCN(S(=O)(=O)c2ccc(C(=O)N3CC[C@@H](O)C3)cc2)CC1=O`, the INHIBITION is -27.61%. Next, `O=C(c1ccncc1)N1CCCn2c(CN3CCCC3)nnc2C1`: 23.14%; `CCC(C)(C)NC(=O)CN1C=Nc2ccccc2S1(=O)=O`: 51.94%; `Cc1nnc(N2CCC(CS(N)(=O)=O)CC2)c(C#N)c1C`: 46.52%.

In the case of `CN(C)[C@H]1CCCCN(C(=O)c2cccc(-c3cccc(F)c3)c2)C1`, the INHIBITION is 36.79%. Next, `Cn1cc(N2CCC(NC(=O)c3ccccc3Cl)C2=O)cn1` (stereo not drawn): 28.95%. For the compound `Cc1oc(-c2nc(C#N)c(NC(C)(C)C)o2)cc1S(=O)(=O)N1CCCC1`, the INHIBITION amounted to 58.42%. Next, `Cc1cccc(C)c1OCCC(=O)N1CCC(c2nncn2C)CC1`: -1.56%.
